The target of test [1] is Voltage-gated inwardly rectifying potassium channel KCNH2 (Homo sapiens) (UniProt Q12809). Description: qHTS Assay for Small Molecule Inhibitors of the Human hERG Channel Activity (AID 588834).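 Note: lower thallium flux fluorescence means stronger hERG block; nearly all actives have a fitted effect of over 50% in size.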 Note: potency is the fitted concentration of half-maximal effect. As to conditions: U2OS BacMam hERG, FluxOR thallium flux fluorescence; series mostly up to 46.1 µM. The procedure, abridged:
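hERG block measured as reduced thallium-dye (FluxOR) fluorescence after stimulation buffer addition, read over 2 min. Cells were hERG-BacMam-transduced U2OS exposed to compound ~10 min […]; concentration-response fitted with Hill equation for AC50.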

The nature of test [2]: qHTS assay for small molecule antagonists of retinoid X receptor alpha signaling (AID 588546; active = well fitted inhibition curve with a large enough effect in the signal ratio, with a control signal flat, not every such curve was filed as active; the % refers to the signal ratio;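 note: cells stimulated with 9-cis-retinoic acid as agonist; % is set by controls: 0 for no effect and ±100 for the full control effect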). As to conditions: HEK293T RXRa-UAS-bla, beta-lactamase ratio, antagonist mode; measured here: W530 green channel, cytotoxicity proxy. The procedure, abridged:
(§1)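 Beta-lactamase reporter inhibition, read as CCF4 fluorescence ratio (ex 405, em 460/530 nm) after 2 h at RT. HEK293T UAS-bla cells, 2500/well, were stimulated with 9-cis-RA at 500 or 100 nM final alongside test compound for 18 h at 37 C.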

In test [3] the target is Retinoic acid receptor RXR-alpha (Homo sapiens) (UniProt P19793). Described as above. As to conditions: HEK293T RXRa-UAS-bla, beta-lactamase ratio, antagonist mode. The procedure, abridged: as §1
Retinoic acid receptor RXR-alpha (Homo sapiens), sequence (P19793 whole entry, looked up): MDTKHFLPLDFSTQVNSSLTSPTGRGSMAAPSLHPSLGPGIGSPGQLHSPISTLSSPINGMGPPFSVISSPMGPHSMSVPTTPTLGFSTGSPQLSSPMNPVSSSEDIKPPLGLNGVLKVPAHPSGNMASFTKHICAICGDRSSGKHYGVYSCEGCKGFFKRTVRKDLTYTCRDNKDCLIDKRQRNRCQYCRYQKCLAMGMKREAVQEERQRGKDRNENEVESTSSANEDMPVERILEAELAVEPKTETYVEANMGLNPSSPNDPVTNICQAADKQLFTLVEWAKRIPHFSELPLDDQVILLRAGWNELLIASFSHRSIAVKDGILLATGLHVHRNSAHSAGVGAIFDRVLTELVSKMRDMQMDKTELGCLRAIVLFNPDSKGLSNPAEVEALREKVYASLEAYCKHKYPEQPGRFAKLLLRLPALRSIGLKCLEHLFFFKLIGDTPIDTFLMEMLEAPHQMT
The target of test [4] is Luciferin 4-monooxygenase (Photinus pyralis) (UniProt P08659). Description: Biochemical firefly luciferase enzyme assay for NPC (AID 624030).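 Note: purified P. pyralis luciferase at 10 nM with luciferin and ATP substrate; 0% = DMSO and -100% = full luciferase inhibition by PTC124 control; nearly all actives have a fitted effect of over 70% in size.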 The conditions noted are these: purified P. pyralis luciferase, luminescence, 5 min; series mostly up to 58.6 µM. In a few lines: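 Direct inhibition of firefly luciferase enzyme (10 nM final, 50 mM Tris Acetate) assessed by luminescence within 5 minutes. Percent activity scaled between DMSO and PTC124 positive control, with concentration-effect curves classified by fit quality and response.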
Luciferin 4-monooxygenase (Photinus pyralis), sequence (P08659 whole entry, looked up): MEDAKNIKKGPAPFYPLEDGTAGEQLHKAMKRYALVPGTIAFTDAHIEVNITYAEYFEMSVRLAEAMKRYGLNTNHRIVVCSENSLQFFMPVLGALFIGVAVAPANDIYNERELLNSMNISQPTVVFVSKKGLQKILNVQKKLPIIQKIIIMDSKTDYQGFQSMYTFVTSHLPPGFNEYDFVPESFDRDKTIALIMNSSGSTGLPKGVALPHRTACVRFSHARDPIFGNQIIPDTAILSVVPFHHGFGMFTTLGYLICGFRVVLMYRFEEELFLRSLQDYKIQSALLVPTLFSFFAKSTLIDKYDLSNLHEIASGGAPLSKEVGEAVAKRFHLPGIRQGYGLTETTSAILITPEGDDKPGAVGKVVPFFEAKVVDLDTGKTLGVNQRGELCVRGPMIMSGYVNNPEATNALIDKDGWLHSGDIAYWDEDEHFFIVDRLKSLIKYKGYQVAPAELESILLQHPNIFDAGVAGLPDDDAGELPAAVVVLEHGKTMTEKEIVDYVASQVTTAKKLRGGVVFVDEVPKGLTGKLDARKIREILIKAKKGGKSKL

Test [5] in a line: S16 Schwann cell viability assay (CellTiter-Glo assay) (AID 624031).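 Note: native untransfected S16 rat Schwann cells; cellular ATP luminescence as a viability measure; plate controls were DMSO-treated cells for no effect and cell-free wells for full effect; nearly all actives have a fitted effect of over 70% in size.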 As to conditions: S16 rat Schwann cells viability, 24 h; series mostly up to 57.5 µM. The procedure, abridged:
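Cells were seeded at 500-750 per well in phenol red-free DMEM with 10% FBS and left overnight. Compounds or DMSO were pinned in, incubation ran 24 h at 37 °C/5% CO2, then CellTiter-Glo reagent was added and luminescence measured.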

Test [6] can be described thus: S16 Schwann cell PMP22 intronic element firefly luciferase assay (AID 624032).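 Note: plate controls were DMSO for no effect and PTC124 positive control mean for full effect; nearly all actives have a fitted effect of over 30% in size.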 The conditions noted are these: S16 rat Schwann cells, PMP22 element FLuc, 24 h; series mostly up to 57.5 µM. In a few lines:
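Luciferase reporter of PMP22 intronic-element expression in stably transfected S16 rat Schwann cells, read by ONE-Glo luminescence after 24 h compound exposure at 37 C. Activity scaled between DMSO (0%) and positive-control PTC124; concentration-effect curves quality-classified.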

The target in test [7] is Tumor necrosis factor (Homo sapiens) (UniProt P01375). Description: qHTS assay to identify small molecules that stimulate Tumor Necrosis Factor-alpha (TNF-alpha) secretion (AID 651757; active = well fitted curve in the direction sought with a large enough effect in the signal ratio; the % refers to the signal ratio; note: 0% is about no effect). The conditions noted are these: Human cells, HTRF 665/615 ratio; series mostly up to 92.2 µM. The procedure, abridged:
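Human monocytic THP-1 cells are plated, treated with compound and held at 37 C for 17 hrs. Labeled anti-TNF-alpha antibody mixture is then added; after 3 hr at room temperature, TR-FRET signal reports secreted TNF-alpha.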

A short description of test [8]: S16 Schwann cell PMP22 intronic element beta-lactamase assay (AID 624044; calls by dose curve;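 note: 0% = DMSO and -100% = potassium clavulanate positive control; nearly all actives have a fitted effect of over 15% in size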). The conditions noted are these: S16 rat Schwann cells, PMP22 element beta-lactamase FRET, 24 h; ratio activity, negative = inhibition: at 38.3 µM (top of the series) unless noted. The procedure, abridged: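 Beta-lactamase reporter under a PMP22 intronic regulatory element in stable S16 rat Schwann cells; 24 h compound exposure. 460 nm blue signal normalized between DMSO (0%) and potassium clavulanate, with 535 nm FRET tracking viability; curves classed by r2 and response.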

Test [9] in a line: qHTS assay for small molecule agonists of the antioxidant response element (ARE) signaling pathway (AID 651741; active = well fitted activation curve with a large enough effect in the signal ratio; the % refers to the signal ratio; note: potency is the fitted concentration of half-maximal effect; for activation: % of control where 0% means no effect). As to conditions: HepG2 ARE-bla reporter, beta-lactamase FRET ratio, 16 h; series mostly up to 96 µM. The procedure, abridged:
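Beta-lactamase reporter under ARE control in HepG2 cells, 2,000 per well, was induced by 16 h compound treatment at 37 C. Read-out was fluorescence from LiveBLAzer B/G FRET substrate after 2 h at room temperature.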

Test [10] is described as follows: qHTS assay for small molecule activators of the p53 signaling pathway (AID 651743; active = well fitted activation curve with a large enough effect in the signal ratio, not every such curve was filed as active; the % refers to the signal ratio; note: % of control where 0% means no effect). The conditions noted are these: HCT-116 p53RE-bla, beta-lactamase FRET ratio, 16 h; activation: stronger effect = higher value. In a few lines: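 After 16 hours compound treatment at 37 C, HCT-116 cells stably expressing p53RE-driven beta-lactamase were loaded with LiveBLAzer B/G FRET substrate for 2 hours at room temperature. Fluorescence intensity served as the p53 activation read-out.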

Test [11] can be described thus: qHTS assay for small molecule disruptors of the mitochondrial membrane potential - 1 hr assay (AID 651754; calls by dose curve; note: % is set by controls: 0 for no effect and ±100 for the full control effect; nearly all actives have a fitted effect of over 35% in size). As to conditions: series mostly up to 92.2 µM. In a few lines:
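Loss of mitochondrial potential shifts the cationic dye from red mitochondrial aggregates to green cytoplasmic monomers. Cells (HepG2) are treated with compound for 1 hr before a 30 min dye incubation at 37C.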

The nature of test [12]: qHTS assay for small molecule disruptors of the mitochondrial membrane potential - 5 hr assay (AID 651755; calls by dose curve; note: % is set by controls: 0 for no effect and ±100 for the full control effect; nearly all actives have a fitted effect of over 40% in size). The conditions noted are these: JC-1-type ratio dye; series mostly up to 92.2 µM. In a few lines: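 Membrane-potential dye readout: red aggregate (540 ex/590 em) versus green monomer (490 ex/535 em) fluorescence after 30 min dye loading, following 5 hr compound exposure at 37C of overnight-plated HepG2 cells.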

Test [13] concerns the target Thyroid hormone receptor beta (Homo sapiens) (UniProt P10828). Description: qHTS assay for small molecule agonists of thyroid hormone receptor beta signaling (AID 588545; calls by dose curve). As to conditions: TR-UAS-bla GripTite HEK 293, beta-lactamase ratio, agonist mode, 18 h, percent of T3 response, DMSO as zero; series mostly up to 76.7 µM. The procedure, abridged:
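Agonist-mode beta-lactamase reporter assay, HEK 293 cells, 2% charcoal/dextran FBS; cells plated 4 hrs, compound 18 hrs at 37 C, CCF4 2 hrs RT. Normalized to 10 nM T3 (100%) and DMSO (0%); Hill fit gives EC50, efficacy.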

Each structure is given as a SMILES string. “And” between values parts separate entries of the source, which are not always exact repeats. Identical values can stand only once. Records with an inconclusive call do not appear. The source made the active and inactive calls. Unless noted, calls come from the whole dose curve; as a rule, active = well fitted curve in the direction sought with a large enough effect; inconclusive = small, poorly fitted or top-dose-only effect, or another doubt; inactive = no such curve, though single readings can be large; an effect the other way counts as inactive or inconclusive. *1 amine or outer side, *2 acyl side, *3 side chain or, on linkers, in order; H or OH if unused. Where a SMILES comes first, the peptide text is derived from it. Bridges are numbered along the chain shown (N, C = ends). [ ]: non-standard residue; d: D form. The star is where a group is joined. X5 = NC1=N[C@@H]([C@H](N[*:1])C(=O)[*:2])C[C@H](O)N1; ΔAla(Z-3-ureido) = NC(=O)N/C=C(\N)C(=O)O; β3hOrn = NCCC[C@H](N)CC(=O)*; Dap = NC[C@H](N)C(=O)O

Tumor necrosis factor (Homo sapiens), sequence (P01375 whole entry, looked up): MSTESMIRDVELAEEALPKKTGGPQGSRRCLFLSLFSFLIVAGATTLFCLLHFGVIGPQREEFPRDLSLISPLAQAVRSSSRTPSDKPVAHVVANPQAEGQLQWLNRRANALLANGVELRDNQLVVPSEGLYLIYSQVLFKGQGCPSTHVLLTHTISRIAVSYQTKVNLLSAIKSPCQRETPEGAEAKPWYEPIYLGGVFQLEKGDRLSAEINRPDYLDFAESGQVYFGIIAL
Voltage-gated inwardly rectifying potassium channel KCNH2 (Homo sapiens), sequence (Q12809 whole entry, looked up): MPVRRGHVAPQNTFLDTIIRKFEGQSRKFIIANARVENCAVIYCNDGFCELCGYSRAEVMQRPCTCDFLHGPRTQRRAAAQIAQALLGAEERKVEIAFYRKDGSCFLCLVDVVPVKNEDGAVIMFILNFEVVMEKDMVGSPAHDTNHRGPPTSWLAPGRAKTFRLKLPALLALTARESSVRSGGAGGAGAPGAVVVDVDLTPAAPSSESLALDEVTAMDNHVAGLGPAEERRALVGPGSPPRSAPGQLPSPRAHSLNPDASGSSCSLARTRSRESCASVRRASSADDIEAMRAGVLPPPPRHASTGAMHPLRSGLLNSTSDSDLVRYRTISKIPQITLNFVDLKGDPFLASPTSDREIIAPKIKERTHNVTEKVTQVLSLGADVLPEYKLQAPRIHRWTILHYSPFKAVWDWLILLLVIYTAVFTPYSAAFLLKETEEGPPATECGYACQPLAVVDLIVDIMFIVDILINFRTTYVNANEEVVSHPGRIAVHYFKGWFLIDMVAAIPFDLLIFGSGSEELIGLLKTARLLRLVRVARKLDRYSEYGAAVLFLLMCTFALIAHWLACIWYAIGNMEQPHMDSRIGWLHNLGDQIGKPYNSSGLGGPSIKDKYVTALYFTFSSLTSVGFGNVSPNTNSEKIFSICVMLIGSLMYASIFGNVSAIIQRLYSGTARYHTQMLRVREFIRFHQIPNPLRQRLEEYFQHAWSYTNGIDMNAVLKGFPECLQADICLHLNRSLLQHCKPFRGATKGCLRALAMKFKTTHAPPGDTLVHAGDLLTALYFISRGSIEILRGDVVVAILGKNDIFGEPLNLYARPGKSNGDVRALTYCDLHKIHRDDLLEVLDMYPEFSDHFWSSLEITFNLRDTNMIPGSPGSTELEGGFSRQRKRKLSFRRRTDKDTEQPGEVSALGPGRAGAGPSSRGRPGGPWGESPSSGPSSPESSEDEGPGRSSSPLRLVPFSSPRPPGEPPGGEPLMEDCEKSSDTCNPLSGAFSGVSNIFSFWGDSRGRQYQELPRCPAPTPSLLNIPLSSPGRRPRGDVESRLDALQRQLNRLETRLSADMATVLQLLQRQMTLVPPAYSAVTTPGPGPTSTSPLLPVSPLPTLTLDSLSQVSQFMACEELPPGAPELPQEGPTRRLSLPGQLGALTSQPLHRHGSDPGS
Thyroid hormone receptor beta (Homo sapiens), sequence (P10828 whole entry, looked up): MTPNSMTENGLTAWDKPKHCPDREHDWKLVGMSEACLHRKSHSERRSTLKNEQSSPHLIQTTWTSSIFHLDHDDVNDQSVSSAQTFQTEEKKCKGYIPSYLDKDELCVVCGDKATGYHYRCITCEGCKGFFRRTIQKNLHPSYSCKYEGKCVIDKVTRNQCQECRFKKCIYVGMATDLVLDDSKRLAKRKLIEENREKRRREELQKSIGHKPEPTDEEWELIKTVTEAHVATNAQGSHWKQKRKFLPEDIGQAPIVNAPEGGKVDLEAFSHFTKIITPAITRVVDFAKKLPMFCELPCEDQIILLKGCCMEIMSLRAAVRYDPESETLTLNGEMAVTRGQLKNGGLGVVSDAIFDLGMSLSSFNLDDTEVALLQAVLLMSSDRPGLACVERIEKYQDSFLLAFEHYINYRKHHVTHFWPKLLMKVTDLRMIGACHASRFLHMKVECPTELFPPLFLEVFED

Regarding `NC[C@H]1O[C@H](O[C@H]2[C@H](O)[C@@H](O[C@H]3O[C@H](CO)[C@@H](O)[C@H](N)[C@H]3O)[C@H](N)C[C@@H]2N)[C@H](N)C[C@@H]1O`, the Potency entry in test [1] is “inactive”.

Regarding `CCOC(C)OCC`, the results for the max response in test [2] and in test [3] were -5.73% and -3.17% (inactive), respectively. Moreover, the Potency result in test [1], in test [4], in test [5], in [6] and in test [7] was “inactive” in each case.

Turning to `C#C[C@]1(O)CC[C@H]2[C@@H]3CCC4=C(CCC(=O)C4)[C@H]3CC[C@@]21C`, in [1], the Potency entry is “inactive”.

Consider `CCCCC/C=C\CCC(=O)N[C@H]1[C@H](Oc2c3cc4cc2Oc2ccc(cc2Cl)[C@@H](O[C@@H]2O[C@H](CO)[C@@H](O)[C@H](O)[C@H]2NC(C)=O)[C@@H]2NC(=O)[C@H](NC(=O)[C@@H]4NC(=O)[C@H]4NC(=O)[C@@H](Cc5ccc(c(Cl)c5)O3)NC(=O)[C@H](N)c3ccc(O)c(c3)Oc3cc(O)cc4c3)c3ccc(O)c(c3)-c3c(O[C@H]4O[C@H](CO)[C@@H](O)[C@H](O)[C@@H]4O)cc(O)cc3[C@@H](C(=O)O)NC2=O)O[C@H](CO)[C@@H](O)[C@@H]1O`, for which the Potency result in [1] is “inactive”.

For `CC[C@@H](C)[C@H](N)C(=O)O`, in test [1], the Potency result was “inactive”.

For `CC(C)(C)CC(C)(C)c1ccc(OCCO)cc1`, the max response in [2] is 6.21%; in test [3], -7.14% (inactive). The Potency entry in test [1], in test [4], in test [5], in [11] and in test [7] was “inactive” each time. Also, the ratio activity, negative = inhibition in test [8] is -12.4% (inactive). Also, the Potency in [9] is 37.6 µM (active). Also, the activation in test [10] was 9.34% (inactive).

`CC(O)[C@@H]1NC(=O)[C@H](Cc2ccccc2)NC(=O)[C@H](C(C)O)NC(=O)[C@H](CCCCN)NC(=O)[C@H](Cc2c[nH]c3ccccc23)NC(=O)[C@H](Cc2ccccc2)NC(=O)[C@H](Cc2ccccc2)NC(=O)[C@H](CC(N)=O)NC(=O)[C@H](CCCCN)NC(=O)[C@@H](NC(=O)CNC(=O)[C@H](C)N)CSSC[C@@H](C(=O)O)NC(=O)[C@H](CO)NC1=O` (some centres undefined): the Potency entry in test [1] was “inactive”.

Turning to `Nc1nc(NC2CC2)c2ncn([C@@H]3C=C[C@@H](CO)C3)c2n1`, in test [1], the Potency result is “inactive”.

For the compound `CO[C@H]1C=CO[C@@]2(C)Oc3c(C)c(O)c4c(O)c(cc(O)c4c3C2=O)NC(=O)/C(C)=C\C=C/[C@H](C)[C@H](O)[C@@H](C)[C@@H](O)[C@@H](C)[C@H](OC(C)=O)[C@@H]1C`, in test [1], the Potency entry was “inactive”.

For `NCCN`, the figures for the max response in test [2] and in test [3] were -1.66% and -7.75% (inactive), respectively. Further, the Potency entry in [4], in test [5], in test [6], in [11], in test [12] and in test [7] was “inactive” each time. Besides, the activation in test [10] is 3.88% (inactive).

Regarding `C=C[C@]1(C)C[C@@H](OC(=O)CSCCN(CC)CC)[C@]2(C)[C@H](C)CC[C@]3(CCC(=O)[C@H]32)[C@@H](C)[C@@H]1O`, the Potency in test [1] was 2.24 µM (active).

For the compound `CC(C)=CCC/C(C)=C/CC/C(C)=C/CC/C(C)=C/CC1=C(C)C(=O)c2ccccc2C1=O`, in [1], the Potency result is “inactive”.

Consider `C[C@@H]1C[C@H]2[C@@H]3C[C@H](F)C4=CC(=O)C=C[C@]4(C)[C@@]3(Cl)[C@@H](O)C[C@]2(C)[C@H]1C(=O)COC(=O)C(C)(C)C`, for which the Potency entry in test [1] is “inactive”.

Regarding `CC[C@@H]1/C=C(\C)C[C@H](C)C[C@H](OC)[C@H]2O[C@@](O)(C(=O)C(=O)N3CCCC[C@H]3C(=O)O[C@H](/C(C)=C/[C@@H]3CC[C@@H](Cl)[C@H](OC)C3)[C@H](C)[C@@H](O)CC1=O)[C@H](C)C[C@@H]2OC`, the Potency entry in test [1] was “inactive”.

In the case of `O=P(O)(O)O`, the max response in test [2] is 6.72%; in [3], 2.87% (inactive). For the same compound, the Potency entry in [1], in [4], in test [5], in [6], in [9] and in [11] was “inactive” in each case. Besides, the Potency result in test [12] and in [7] was “inactive” throughout. The ratio activity, negative = inhibition in test [8] was 2.1% (inactive).

Consider `NCCC[C@H](N)CC(=O)N[C@H]1CNC(=O)[C@H]([C@H]2C[C@H](O)NC(N)=N2)NC(=O)/C(=C/NC(N)=O)NC(=O)[C@H](CO)NC(=O)[C@H](CO)NC1=O` (β3hOrn-[Dap]SS[ΔAla(Z-3-ureido)][X5]; lactam 1-C), for which the Potency result in [1] was “inactive”.

`CO/N=C(\C(=O)N[C@@H]1C(=O)N2C(C(=O)O)=CCS[C@H]12)c1csc(N)n1`: in test [1], the Potency entry was “inactive”.

For `OCCOCCOCCO`, the max response was -16.7% and -5.33% in test [2]; 0.587% (inactive) and -7.45% (inactive) in test [3]. Besides, the Potency entry in [1], in test [4], in test [5], in test [6] and in test [9] was “inactive” throughout. In test [10], the activation was 1.43% (inactive) and -1.5% (inactive).

In the case of `CC(=O)[C@@]1(O)CC[C@H]2[C@@H]3C=C(Cl)C4=CC(=O)[C@@H]5C[C@@H]5[C@]4(C)[C@H]3CC[C@@]21C`, in [1], the Potency entry is “inactive”.

Regarding `CC(C)[C@@H]1CC[C@@H](C)C[C@H]1O`, the outcome in test [13] was inactive. For the same compound, the Potency entry in [1] and in test [9] was “inactive” throughout.

With `CCOC(=O)[C@H](CS)NCCN[C@@H](CS)C(=O)OCC`, the Potency entry in [1] is “inactive”.

As to `C[C@@H]1NC(=O)[C@@H](N)CNC(=O)[C@H](C2CCNC(N)=N2)NC(=O)/C(=C/NC(N)=O)NC(=O)[C@H](CNC(=O)C[C@@H](N)CCCN)NC1=O` (some centres undefined), the Potency entry in test [1] is “inactive”.

Source of the values: PubChem BioAssay (NCATS).
